Screen size: about 360,000 compounds; about 620 (0.17%) were called active. This is one part of a sample in which actives are shown more often than they occur.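 Rule for the calls: active = inhibition above a per-campaign cutoff, the mean of all compounds plus 3 SD (cut at about 60% in these data); inactive = the rest.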

For this test, the target named is Nuclear receptor coactivator 3 (Homo sapiens) (UniProt Q9Y6Q9). Put plainly: NCOA3 GAL4-fusion reporter inhibition – cell-based, luminescence, primary screen (AID 588352).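 Note: 0% = DMSO-treated cells and 100% = gossypol-treated cells at 36 µM; higher means less SRC3-driven luciferase light from the GAL4 reporter.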 The settings on record: HEK293 GAL4-SRC3 luciferase reporter, at 3.6 µM, stronger effect = higher value. (In a reporter assay the amount or activity of a reporter protein is the signal.)
Nuclear receptor coactivator 3 (Homo sapiens), sequence (Q9Y6Q9 whole entry, looked up, the tested form may be a part): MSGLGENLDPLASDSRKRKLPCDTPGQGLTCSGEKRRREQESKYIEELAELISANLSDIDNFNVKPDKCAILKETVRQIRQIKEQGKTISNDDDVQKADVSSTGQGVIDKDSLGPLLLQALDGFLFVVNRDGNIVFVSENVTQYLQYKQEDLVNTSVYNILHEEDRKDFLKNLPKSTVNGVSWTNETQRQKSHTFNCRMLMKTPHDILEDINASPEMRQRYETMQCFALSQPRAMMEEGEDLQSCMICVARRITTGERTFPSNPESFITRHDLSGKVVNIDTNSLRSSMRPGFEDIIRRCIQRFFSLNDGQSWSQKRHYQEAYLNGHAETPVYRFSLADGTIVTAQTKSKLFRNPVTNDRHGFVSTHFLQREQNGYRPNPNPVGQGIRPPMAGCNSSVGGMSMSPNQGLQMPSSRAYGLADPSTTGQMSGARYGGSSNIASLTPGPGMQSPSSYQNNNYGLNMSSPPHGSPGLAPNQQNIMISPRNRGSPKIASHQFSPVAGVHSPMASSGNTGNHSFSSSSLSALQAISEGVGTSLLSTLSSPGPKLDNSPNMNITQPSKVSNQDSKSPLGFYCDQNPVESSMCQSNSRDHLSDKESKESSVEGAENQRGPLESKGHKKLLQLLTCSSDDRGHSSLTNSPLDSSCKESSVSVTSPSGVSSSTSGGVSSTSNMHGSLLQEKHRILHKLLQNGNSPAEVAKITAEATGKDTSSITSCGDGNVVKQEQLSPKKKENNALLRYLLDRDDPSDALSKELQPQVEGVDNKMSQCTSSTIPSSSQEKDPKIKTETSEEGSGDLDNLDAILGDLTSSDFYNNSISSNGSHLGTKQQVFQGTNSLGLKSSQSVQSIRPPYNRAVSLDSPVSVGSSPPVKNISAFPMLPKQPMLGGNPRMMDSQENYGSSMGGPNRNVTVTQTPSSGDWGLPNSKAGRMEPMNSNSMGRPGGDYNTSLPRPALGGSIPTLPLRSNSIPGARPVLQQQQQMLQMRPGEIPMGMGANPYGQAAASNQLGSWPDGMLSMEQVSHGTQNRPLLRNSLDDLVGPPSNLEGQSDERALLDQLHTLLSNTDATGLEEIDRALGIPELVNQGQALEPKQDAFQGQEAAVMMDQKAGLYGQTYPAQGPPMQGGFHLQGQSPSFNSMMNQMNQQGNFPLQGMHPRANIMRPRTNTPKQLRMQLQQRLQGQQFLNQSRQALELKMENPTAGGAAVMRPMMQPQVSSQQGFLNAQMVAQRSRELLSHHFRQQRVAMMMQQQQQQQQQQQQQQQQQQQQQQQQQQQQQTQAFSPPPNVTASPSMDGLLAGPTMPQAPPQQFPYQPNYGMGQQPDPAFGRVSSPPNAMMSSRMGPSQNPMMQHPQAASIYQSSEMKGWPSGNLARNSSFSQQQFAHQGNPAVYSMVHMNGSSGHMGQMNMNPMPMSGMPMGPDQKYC
In general, inhibition refers to the relative decrease from the control value, in per cent. As to `CC(C)(C)OC(=O)NCCCCCNC(=O)c1nc[nH]c1C(=O)NCc1ccccc1`, the inhibition was -1.92% (inactive).

In the case of `COc1ccc(S(=O)(=O)NCC(=O)NC2CC2)cc1OC`, the inhibition is -59% (inactive). Consider `CCC(NC(=O)C1CCCC1)c1ccc(C)cc1` (centres undefined), for which the inhibition is -5.79% (inactive). With `CN(C)CC(C)(C)CNC(=O)c1cc(Br)cc(Br)c1O`, the inhibition is -17% (inactive). `CC(Sc1nnc(Cc2ccc([N+](=O)[O-])cc2)o1)C(N)=O` (centres undefined): the inhibition was -2.53% (inactive). As for `COc1ccc(N(C(=O)c2snc(C(N)=O)c2N)C(C(=O)NC2CCCC2)c2ccco2)cc1OC` (centres undefined), the inhibition was -3.31% (inactive). For the compound `CC(C)c1cc(C(N)=O)c(NC(=O)c2cccc(COc3ccc(Br)cc3)c2)s1`, the inhibition is -149% (inactive). The result for `Cc1cccc2cc(CN(C(=O)c3cccs3)c3ccccc3)c(=O)[nH]c12` reads 15.8% (inactive); that for `CCCN(CCC)S(=O)(=O)c1ccc(C(=O)N2CC3CCC(CC3)C2)cc1`, 21.3% (inactive); that for `COc1ccc(C(CNC(=O)c2cccc(S(=O)(=O)Nc3ccc(Br)cc3)c2)N(C)C)cc1` (centres undefined), 1.78% (inactive). As for `CCCCCCCCn1c2c(c(=N)c3c1CCC3)CCCC2`, the inhibition is 80% (active).

In the case of `N#C/C(=C(\O)CCl)c1nnc2n1CCCCC2`, the inhibition is 9.47% (inactive). `COc1cccc2c(C)c(C(=O)O)[nH]c12`: the inhibition is 4.08% (inactive). As for `COc1cc(NC(=O)C2=C(C)OCCS2)c(Cl)cc1C(=O)NCCCN1CCCC(C)C1` (centres undefined), the figure is -22.7% (inactive); as for `Cc1ccsc1C(=O)OCC(=O)Nc1cccc(F)c1`, -16.2% (inactive); as for `COC(=O)Cc1[nH]n(-c2nc3ccccc3s2)c(=O)c1C(C)=Nc1ccc(OC)cc1`, 86.7% (active).

In the case of `COc1cc(OC)cc(-c2c(-c3cccs3)c3cc(-c4ccc(OC)cc4F)ccc3n2C)c1`, the inhibition was -12.6% (inactive). In the case of `COC(=O)/C(=C1\Oc2ccc(C(C)(C)C)cc2S1)C(F)(F)F`, the inhibition is 5.95% (inactive). Regarding `Cc1cc(=O)oc2c(C(=O)c3ccccc3)c(OCC(N)=O)ccc12`, the inhibition is 14.2% (inactive). For the compound `O=S1(=O)CCC(NC(=S)SCc2ccccc2Br)C1` (centres undefined), the inhibition is 8% (inactive). In the case of `Cc1cccc(Cn2cnc3c(N)c(C)c(C)cc32)c1`, the inhibition was 8.42% (inactive). Consider `CCCCn1c(N)c(N(CCC(C)C)C(=O)CC2OC(=O)c3ccccc32)c(=O)[nH]c1=O` (centres undefined), for which the inhibition is 12.2% (inactive).

On to `O=C(NCCCCCCCCCNC(=O)C(F)(F)F)C(F)(F)F`, for which the inhibition is -9.12% (inactive).

`O=c1[nH]n2c(=O)c3c([nH]c2c1N=Nc1ccccc1)CCC3`: the inhibition was -2.3% (inactive).
